This passage reports residual activity results from ChEMBL document CHEMBL2218924, “A broad activity screen in support of a chemogenomic map for kinase signalling research and drug discovery” (Biochem J, 2013).

Test [1] addresses PAS domain-containing serine/threonine-protein kinase (Homo sapiens) (UniProt Q96RG2). The conditions noted are these: at 1 µM.
The target of test [2] is Serine/threonine-protein kinase PAK 5 (Homo sapiens) (UniProt Q9P286). The conditions noted are these: at 1 µM.
The target is the same in test [3]. The conditions noted are these: at 10 µM.
In test [4] the target is Serine/threonine-protein kinase PAK 6 (Homo sapiens) (UniProt Q9NQU5). The conditions noted are these: at 1 µM.
Serine/threonine-protein kinase PAK 6 (Homo sapiens), sequence (Q9NQU5 whole entry, looked up): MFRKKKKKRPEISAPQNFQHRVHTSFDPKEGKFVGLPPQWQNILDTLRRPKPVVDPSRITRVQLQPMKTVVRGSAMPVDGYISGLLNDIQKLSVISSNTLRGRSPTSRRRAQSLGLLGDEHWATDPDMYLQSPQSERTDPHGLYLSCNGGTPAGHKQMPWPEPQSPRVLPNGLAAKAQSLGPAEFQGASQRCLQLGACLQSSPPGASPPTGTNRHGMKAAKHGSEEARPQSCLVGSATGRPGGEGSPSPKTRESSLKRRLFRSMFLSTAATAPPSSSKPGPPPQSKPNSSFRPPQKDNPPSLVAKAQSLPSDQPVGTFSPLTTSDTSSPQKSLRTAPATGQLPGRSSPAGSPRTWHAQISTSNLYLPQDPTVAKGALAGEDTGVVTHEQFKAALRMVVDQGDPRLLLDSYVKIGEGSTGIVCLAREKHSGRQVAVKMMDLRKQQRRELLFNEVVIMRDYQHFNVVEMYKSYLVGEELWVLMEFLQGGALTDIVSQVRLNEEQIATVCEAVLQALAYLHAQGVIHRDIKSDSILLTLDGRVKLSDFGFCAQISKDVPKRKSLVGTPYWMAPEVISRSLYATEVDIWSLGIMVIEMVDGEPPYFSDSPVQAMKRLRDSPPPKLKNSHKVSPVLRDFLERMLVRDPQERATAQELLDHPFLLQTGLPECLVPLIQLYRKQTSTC
Test [5] shares this target. The conditions noted are these: at 10 µM.
Test [6] has as its target PAS domain-containing serine/threonine-protein kinase (Homo sapiens) (UniProt Q96RG2). The conditions noted are these: at 10 µM.
For test [7], the target named is Activated CDC42 kinase 1 (Homo sapiens) (UniProt Q07912). The conditions noted are these: at 1 µM.
Activated CDC42 kinase 1 (Homo sapiens), sequence (Q07912 whole entry, looked up): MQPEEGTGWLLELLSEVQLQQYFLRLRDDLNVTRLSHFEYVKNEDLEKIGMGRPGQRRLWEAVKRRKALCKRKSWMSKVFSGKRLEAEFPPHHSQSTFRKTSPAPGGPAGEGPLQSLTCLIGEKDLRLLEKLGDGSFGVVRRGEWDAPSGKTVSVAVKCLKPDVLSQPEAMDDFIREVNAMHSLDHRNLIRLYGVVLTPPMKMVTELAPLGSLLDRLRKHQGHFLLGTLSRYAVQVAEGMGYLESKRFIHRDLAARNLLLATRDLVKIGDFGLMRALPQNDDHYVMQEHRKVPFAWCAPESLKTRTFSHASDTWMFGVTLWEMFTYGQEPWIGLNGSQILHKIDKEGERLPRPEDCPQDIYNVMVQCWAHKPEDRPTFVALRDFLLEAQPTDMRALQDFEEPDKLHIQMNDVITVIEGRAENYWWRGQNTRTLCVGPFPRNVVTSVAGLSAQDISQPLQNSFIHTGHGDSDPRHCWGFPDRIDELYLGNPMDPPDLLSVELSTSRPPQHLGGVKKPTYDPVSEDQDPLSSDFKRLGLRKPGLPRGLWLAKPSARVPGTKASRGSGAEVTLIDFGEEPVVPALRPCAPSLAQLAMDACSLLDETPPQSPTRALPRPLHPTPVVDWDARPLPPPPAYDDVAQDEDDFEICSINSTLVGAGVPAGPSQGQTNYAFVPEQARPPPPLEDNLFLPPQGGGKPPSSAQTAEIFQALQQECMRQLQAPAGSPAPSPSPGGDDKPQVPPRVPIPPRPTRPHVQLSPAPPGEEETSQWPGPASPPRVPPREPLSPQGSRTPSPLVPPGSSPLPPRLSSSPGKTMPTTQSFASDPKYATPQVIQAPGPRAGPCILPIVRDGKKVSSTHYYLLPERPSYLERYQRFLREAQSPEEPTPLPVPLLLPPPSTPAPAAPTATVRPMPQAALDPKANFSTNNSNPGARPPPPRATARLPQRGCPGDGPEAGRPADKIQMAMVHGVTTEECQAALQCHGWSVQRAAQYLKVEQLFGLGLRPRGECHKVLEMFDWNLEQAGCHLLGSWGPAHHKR
Test [8] has the same target. The conditions noted are these: at 10 µM.
Test [9] concerns the target ALK tyrosine kinase receptor (Homo sapiens) (UniProt Q9UM73). The conditions noted are these: at 1 µM.
For test [10] the target is unchanged. The conditions noted are these: at 10 µM.

PAS domain-containing serine/threonine-protein kinase (Homo sapiens), sequence (Q96RG2 whole entry, the tested form may be a part): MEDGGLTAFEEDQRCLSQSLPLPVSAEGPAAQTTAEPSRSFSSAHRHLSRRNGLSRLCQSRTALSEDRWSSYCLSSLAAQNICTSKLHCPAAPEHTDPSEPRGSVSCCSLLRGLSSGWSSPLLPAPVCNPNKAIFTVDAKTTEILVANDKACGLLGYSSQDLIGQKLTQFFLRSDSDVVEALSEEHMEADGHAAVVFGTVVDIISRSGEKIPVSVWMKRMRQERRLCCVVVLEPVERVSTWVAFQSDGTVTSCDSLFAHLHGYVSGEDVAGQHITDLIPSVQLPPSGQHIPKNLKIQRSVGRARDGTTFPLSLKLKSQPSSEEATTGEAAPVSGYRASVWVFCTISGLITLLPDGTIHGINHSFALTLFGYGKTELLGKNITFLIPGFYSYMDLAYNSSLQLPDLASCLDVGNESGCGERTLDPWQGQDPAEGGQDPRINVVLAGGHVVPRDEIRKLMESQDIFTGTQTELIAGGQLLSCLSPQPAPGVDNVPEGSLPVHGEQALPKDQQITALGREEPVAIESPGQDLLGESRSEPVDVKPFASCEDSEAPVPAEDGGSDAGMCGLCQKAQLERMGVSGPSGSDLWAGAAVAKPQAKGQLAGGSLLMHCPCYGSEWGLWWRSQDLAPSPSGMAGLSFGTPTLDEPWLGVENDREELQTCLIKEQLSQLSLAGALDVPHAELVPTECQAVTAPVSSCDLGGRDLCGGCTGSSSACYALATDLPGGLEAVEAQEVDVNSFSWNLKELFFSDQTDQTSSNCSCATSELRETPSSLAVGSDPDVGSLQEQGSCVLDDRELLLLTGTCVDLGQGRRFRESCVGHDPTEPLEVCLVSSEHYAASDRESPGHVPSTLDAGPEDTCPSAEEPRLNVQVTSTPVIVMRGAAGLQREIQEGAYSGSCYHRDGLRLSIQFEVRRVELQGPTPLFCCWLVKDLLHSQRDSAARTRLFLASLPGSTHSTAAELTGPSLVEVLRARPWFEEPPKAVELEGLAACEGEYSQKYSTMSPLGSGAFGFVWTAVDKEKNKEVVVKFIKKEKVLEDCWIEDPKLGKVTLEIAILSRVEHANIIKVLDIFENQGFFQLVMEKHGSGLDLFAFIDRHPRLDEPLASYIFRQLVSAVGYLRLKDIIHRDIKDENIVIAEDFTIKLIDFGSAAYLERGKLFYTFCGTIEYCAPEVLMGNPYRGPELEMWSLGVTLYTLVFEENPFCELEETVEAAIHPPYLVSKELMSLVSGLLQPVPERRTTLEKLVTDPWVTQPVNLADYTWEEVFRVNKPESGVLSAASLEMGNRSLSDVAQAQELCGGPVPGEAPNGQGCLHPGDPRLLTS
Serine/threonine-protein kinase PAK 5 (Homo sapiens), sequence (Q9P286 whole entry, looked up): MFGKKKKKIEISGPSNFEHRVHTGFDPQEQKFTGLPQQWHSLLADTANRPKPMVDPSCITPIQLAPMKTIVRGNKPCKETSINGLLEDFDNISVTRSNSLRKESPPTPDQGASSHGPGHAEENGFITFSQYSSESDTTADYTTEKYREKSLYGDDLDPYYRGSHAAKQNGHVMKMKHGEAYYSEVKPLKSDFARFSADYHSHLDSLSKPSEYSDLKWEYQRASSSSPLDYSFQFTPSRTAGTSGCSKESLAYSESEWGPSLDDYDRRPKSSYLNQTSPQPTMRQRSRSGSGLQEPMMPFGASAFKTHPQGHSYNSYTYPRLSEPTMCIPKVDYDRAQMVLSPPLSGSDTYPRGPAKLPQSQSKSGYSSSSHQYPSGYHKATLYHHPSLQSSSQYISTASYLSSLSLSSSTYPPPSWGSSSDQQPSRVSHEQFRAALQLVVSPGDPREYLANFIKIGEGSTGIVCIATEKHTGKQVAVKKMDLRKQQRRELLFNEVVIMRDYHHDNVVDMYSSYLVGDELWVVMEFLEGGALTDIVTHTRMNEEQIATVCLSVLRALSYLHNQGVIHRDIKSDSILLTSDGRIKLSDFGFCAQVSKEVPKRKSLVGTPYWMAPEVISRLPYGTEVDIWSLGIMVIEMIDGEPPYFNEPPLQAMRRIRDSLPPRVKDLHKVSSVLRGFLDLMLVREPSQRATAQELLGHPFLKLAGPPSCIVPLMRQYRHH

`O=C1NC(=O)c2c1c1c3ccccc3[nH]c1n1cncc21`: the residual activity in test [1] turned out to be 57%. In the case of `COc1ccc(C(=O)Nc2sc3c(c2C(N)=O)CCCC3)cc1OC`, the residual activity in test [1] was 95%. As for `COC(=O)[C@@]1(O)C[C@H]2O[C@]1(C)n1c3ccccc3c3c4c(c5c6ccccc6n2c5c31)C(=O)NC4`, the residual activity was 6% in test [2]; 1% in test [3]; 0% in test [4]; -1% in [5]; 14% in test [1]; 4% in [6]. Besides, the residual activity in test [7] turned out to be 0%; in [8], 0%; in test [9], 10%; in [10], 1%.

For the compound `CC(C)N(CCC(=O)c1ccc2ccccc2c1)Cc1ccccc1`, the residual activity in test [1] stood at 126%.

With `CC(=O)c1ccc(N2CCOCC2)cc1O`, the residual activity in test [1] was found to be 127%. Turning to `O=C1c2ccccc2-c2nc3nnnn3nc21`, the residual activity in [2] worked out at 80%; in test [3], 74%; in [4], 112%; in [5] it was 112%; in test [7], 109%; in test [8], 80%. As to `CC(=O)O/N=C1\C(=C2\C(=O)Nc3cc(Br)ccc32)Nc2ccccc21`, the residual activity in test [1] was 93%. The same measure, in the same setting: as for `NC(=O)c1ccc2[nH]c(-c3ccc(Oc4ccc(Cl)cc4)cc3)nc2c1`, the figure is 134%; as for `Cc1nc(-c2ccccc2)c(-c2ccncc2)o1`, 128%. For the compound `c1ccc(-c2cnc(Nc3ccc(OCCN4CCCC4)cc3)s2)cc1`, the residual activity in [1] was 81%. Same read-out and setting: as for `COc1cc2ncnc(Nc3ccc(O)c(Br)c3)c2cc1OC`, the figure is 73%.

With `O=c1cc(-c2cccc3c2Sc2ccccc2S3)oc(N2CCOCC2)c1`, the residual activity in [1] was 109%. Still for that read-out and setting: the figure for `N#Cc1cnc2cnc(NCc3cccnc3)cc2c1Nc1ccc(F)c(Cl)c1` is 80%; for `COc1cc2ncnc(Nc3ccc(Oc4ccccc4)cc3)c2cc1OC` it is 98%.

`COc1ccc(-c2cnc3c(-c4ccsc4)cnn3c2)cc1`: the residual activity in test [1] was 138%.

As to `COc1ccc(CNC(=O)Nc2ncc([N+](=O)[O-])s2)cc1`, in [1], the residual activity amounted to 133%. On the same count and under the same terms, the figure for `O=[N+]([O-])c1ccc(-c2nc(-c3ccc(F)cc3)c(-c3ccncc3)[nH]2)cc1` is 126%; for `Cc1ccc(S(=O)(=O)/C=C/C#N)cc1` it is 82%; for `COc1ccc(Cl)cc1NC(=O)Nc1cc(C)nc2ccccc12` it is 98%. On the same count and under the same terms, the figure for `CCN(CC)C(=O)c1ccc(Nc2nc(OCC3CCCCC3)c3nc[nH]c3n2)cc1` is 135%. Consider `COc1ccc(OC)c2c(=S)c3ccccc3[nH]c12`, for which, in test [1], the residual activity was 108%.

With `CN[C@@H]1C[C@H]2O[C@@](C)([C@@H]1OC)n1c3ccccc3c3c4c(c5c6ccccc6n2c5c31)C(=O)NC4`, the residual activity in [9] was determined as 0%; in test [10] it was 1%. With `O=c1cc(N2CCNCC2)oc2c(-c3ccccc3)cccc12`, in [1], the residual activity is 148%. Same read-out and setting: as for `Ic1cccc(CSc2nnc(-c3ccncc3)o2)c1`, the figure is 108%; as for `CN(C)CCCn1cc(C2=C(c3c[nH]c4ccccc34)C(=O)NC2=O)c2ccccc21`, 74%. In the case of `CCN(CC)CCCCN1c2ccccc2Oc2ccc(Cl)cc21`, the residual activity in [1] worked out at 88%.

As to `Nc1nc(Nc2ccc(S(N)(=O)=O)cc2)nn1C(=S)Nc1c(F)cccc1F`, in test [1], the residual activity stood at 108%. Same read-out and setting: the figure for `O=C1Nc2ccc(Br)cc2/C1=C\c1cc2c([nH]1)CCCC2` is 129%; for `Nc1nccc(-c2c(-c3ccc(F)cc3)ncn2C2CCNCC2)n1` it is 129%.

Regarding `N#C/C(=C\c1ccc(O)c(O)c1)C(=O)NCc1ccccc1`, the residual activity in test [1] stood at 100%. Still for that read-out and setting: the figure for `CC(C)n1cnc2c(NCc3ccccc3)nc(NCCCO)nc21` is 131%; for `O=C(CCCc1ccc(-c2ccccc2F)cc1)Nc1ccc(O)cc1` it is 102%. On to `O=C1C(Cl)=C(N2C(=O)CCC2=O)C(=O)c2ccccc21`, for which, in test [1], the residual activity worked out at 100%. Same read-out and setting: as for `N#CC(C#N)=C(N)/C(C#N)=C/c1ccc(O)cc1`, the figure is 99%.

On to `CO[C@H]1[C@@H](OC)C[C@H](C)[C@@H](OC)C2=CC(=O)C=C(NC(=O)/C(C)=C/C=C/[C@H](OC)[C@@H](OC(N)=O)/C(C)=C/[C@@H]1C)C2=O`, for which the residual activity in test [1] worked out at 125%. The same measure, in the same setting: the figure for `O=C1Nc2ccccc2/C1=C1/Nc2ccccc2/C1=N\OCCC(O)CO` (stereo unspecified) is 140%; for `O=C1Nc2ccc(Cl)cc2/C1=C/c1cc(Cl)c(O)c(Cl)c1` it is 111%; for `Nc1ncnc2c1c(-c1ccc(Oc3ccccc3)cc1)cn2C1CCCC1` it is 108%. As for `O=C(NC(NC(=S)Nc1ccc(F)c([N+](=O)[O-])c1)C(Cl)(Cl)Cl)C(c1ccccc1)c1ccccc1` (stereo unspecified), the residual activity in test [1] was determined as 103%. Still for that read-out and setting: the figure for `COc1ccc(CNc2nc(N(CCO)CCO)nc3c2ncn3C(C)C)cc1` is 117%; for `CCOc1cc2ncnc(Nc3cccc(Br)c3)c2cc1OCC` it is 79%; for `O=C1NC(=O)c2cc(Nc3ccc(F)cc3)c(Nc3ccc(F)cc3)cc21` it is 105%.

`c1ccc(-c2n[nH]c3c2oc2ccccc23)cc1`: the residual activity in test [1] amounted to 130%. Same read-out and setting: as for `Cn1c2ccccc2c2c3c(c4c5ccccc5n(CCC#N)c4c21)CNC3=O`, the figure is 93%. On the same count and under the same terms, the figure for `N#C/C(=C(\N)Sc1ccc(N)cc1)c1ccccc1C(F)(F)F` is 122%; for `c1ccc2c(-c3ccncc3)c[nH]c2c1` it is 99%.
